# Screening data: PubChem BioAssay, several laboratories
# The list is not random: actives were taken first. Their share in the collection is about 4%.
# 697 NFkB inh – inhibitors of PMA/ionomycin-induced NF-kB reporter, 697 cells, primary screen, B-cell NF-kB inhibitor project, cell-based, luminescence, uHTS | 697 B-cell NF-kB luciferase reporter, 16 h | hit rate 0.33% among 330,000 | AID 435022, 2010 | inhibition, % at 4 µM; in the data active means inhibition above about 35%
# Beta cell apopt – inhibitors of cytokine-induced beta cell apoptosis, primary screen, luminescence. INS-1E cytokine-induced death, ATP luminescence, 48 h; percent of positive-control rescue, neutral wells zero. protection from apoptosis, % (no concentration beside the values). hit rate 0.8% among 300,000;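 active means Every replicate reaches about 75%, or at least half do and their mean reaches it too, limit read from the data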;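 further: 0% = cytokine-treated negative control wells and 100% = positive control rescue; higher means more ATP so stronger rescue from cytokine killing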
# Gli-Sufu antag – Gli-Sufu pathway antagonists, primary screen, luciferase luminescence, Sufu-KO-LIGHT cells, uHTS; Sufu-KO-LIGHT fibroblasts, Gli luciferase reporter luminescence; inhibition, % at 5 µM; hit rate 0.74% among 340,000; AID 588413, 2011;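 active means inhibition above about 55%, limit read from the data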;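 further: 0% = DMSO-treated cells and 100% = wells with medium but no cells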
# Mdm2 MdmX PPI – inhibitors of human Mdm2-MdmX association, primary screen, cell-based, luminescence, split luciferase, SaOS-2, uHTS; Protein Mdm4 (Homo sapiens) + E3 ubiquitin-protein ligase Mdm2 (Homo sapiens), …; SaOS-2 split-luciferase Mdm2/MdmX complementation; inhibition, % at 8 µM; hit rate 3% among 330,000;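 active means inhibition of at least 50% at 8 µM in the primary screen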
# Jurkat NFkB inh – inhibitors of induced NF-kB luciferase reporter, primary screen, TCR NF-kB activation inhibitor project, cell-based, luminescence, uHTS; Jurkat, PMA/ionomycin-induced NF-kB luciferase reporter; inhibition, % at 4 µM; hit rate 0.53% among 330,000; in the data active means inhibition above about 50%
# Mdm2 MdmX conf – Mdm2-MdmX complex disruptors, retested hits, confirmation, luminescence, single concentration; shares compounds with Mdm2 MdmX PPI; Mdm2-MdmX binding, luminescent assay; inhibition, % at 8 µM; hit rate 55% among 10,000; AID 489028, 2010; in the data active means inhibition above about 40%
# FLuc counter – full-length luciferase signal inhibition, confirmation, counter-screen for Mdm2/MdmX interaction inhibitor project, cell-based, single concentration, SaOS-2; hit rate 77% among 6,200; SaOS-2 full-length luciferase counterscreen, luminescence; shares compounds with Mdm2 MdmX PPI; inhibition, % at 8 µM; AID 504607, 2011;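 active means mean inhibition at 8 µM reaching about 37%, which flags the compound as non-specific, limit read from the data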;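 further: p53-null SaOS-2 cells with luciferase driven by a doxycycline-inducible promoter; compound on cells about two nights before reading with doxycycline added after day one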
# Starred values were filed as active, the others as inactive; x = not tested or not shown.
SMILES,697 NFkB inh,Beta cell apopt,Gli-Sufu antag,Mdm2 MdmX PPI,Jurkat NFkB inh,Mdm2 MdmX conf,FLuc counter
OCC[C@@H]1C[C@@H](O)[C@H](O)[C@]2(CCc3ccccc3CO2)O1,8,-8,-6,9,-3,x,x
O=C(c1ccc(Cl)c(S(=O)(=O)N2CCOCC2)c1)N(Cc1ccco1)Cc1cccs1,-15,x,8,9,-9,x,x
CCCn1c2ccccc2c2cnn(CC(=O)N3CCN(C4CCCCC4)CC3)c(=O)c21,2,1,4,55*,13,30,x
O=[N+]([O-])c1cccc(/C=N/Nc2cc(Cl)nc(-c3ccccc3)n2)c1,27,14,11,66*,11,10,x
O=C1OC(Nc2ccc3c(c2)OCO3)c2ccccc21 (centres undefined),3,-31,-14,70*,19,41*,55*
N#Cc1ccc(/C=C\c2nccc3c2[nH]c2ccccc23)cc1,-5,6,-5,51*,-4,35,x
CCOc1ccc(NC(=O)CSc2nnnn2C2CC2)cc1S(=O)(=O)N1CCCC1,-5,2,0,1,-13,x,x
CCOc1ccc2c(c1)C(=NNC(=O)c1ccncc1)c1cc(OCC)ccc1-2,-81,65,48,66*,-21,52*,55*
COc1ccc(Nc2nc(-c3cccc([N+](=O)[O-])c3)nc3ccccc23)cc1,-5,11,5,55*,-16,14,x
CC(C)N(Cc1ccccc1)C(=S)NC1CCCCC1,-1,-4,4,-14,-12,x,x
C[C@]12c3[nH]c4cc(-c5ccco5)ccc4c3CCN1C(=O)[C@@H](CC(=O)NCc1cccc(C(F)(F)F)c1)C[C@@H]2C(=O)N1CCCCC1,0,x,-5,85*,x,-1,x
O=C(NC(=S)Nc1ccccc1[N+](=O)[O-])c1ccccc1,-76,7,-17,-27,-29,x,x
Nc1c(Cl)cc(C2=NCCn3nc4cc(C(F)(F)F)ccc4c32)cc1Cl,-13,5,-17,-7,7,x,x
Cc1c(C(=O)C(=O)N2CCN(C)CC2)c2ccccc2n1C,9,-6,-1,13,2,x,x
COc1ccccc1CNS(=O)(=O)c1c(C)[nH]c(C)c1C(=O)N1CCCC1,-6,3,21,16,4,x,x
CC[C@@]1(C(=O)OC)N[C@H](CN(C)C(=O)Nc2ccc(Cl)cc2)[C@@H]2C(=O)N(Cc3ccccc3)C(=O)[C@@H]21,15,-3,-1,64*,5,57*,51*
O=[N+]([O-])c1cccc(-c2nc3ccc([N+](=O)[O-])cc3[nH]2)c1,-50,39,-32,17,-41,x,x
CC(=O)C(C(C)=O)c1c(Cl)c(O)c(O)c2c(C(=O)c3ccccc3)coc12,-3,128*,2,60*,5,34,x
O=C(OCCN1CCCCC1)c1cccc(Cl)c1,-72,-3,-1,-14,-16,x,x
COc1cc(/C=N/NS(=O)(=O)c2ccc3ccccc3c2)ccc1OCc1ccc(C(=O)O)cc1,-20,2,-51,50,42,x,x
CCOC(=O)N1CCC2CC1c1cc(-c3cccc(OC)c3)ccc12 (centres undefined),x,x,5,x,x,x,x
COC(=O)c1ccccc1NC(=O)c1c(O)c2c([nH]c1=O)CCCC2,-9,0,-8,56*,-10,11,x
